Assay results as given in PubChem BioAssay (EPA / NIEHS).
“And” between values parts separate entries of the source, which are not always exact repeats. Identical values can stand only once. Inconclusive results are not listed. The source made the active and inactive calls. How the source made its calls: active means hit-call score of the fitted dose curve at least 0.9, where 1 is the maximum; inconclusive means response in the unintended direction; inactive means score below 0.9.

What was measured:
[1] = biological target: human Peripheral-type Benzodiazepine Receptor (PBR), TSPO (gene 706) (UniProt P30536); test: NVS_MP_hPBR: NovaScreen (NVS) Membrane Protein Assay for human Peripheral-type Benzodiazepine Receptor (PBR) (AID 2283331);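 further: hits reduce radioligand binding relative to DMSO baseline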
Sequence of human Peripheral-type Benzodiazepine Receptor (PBR), TSPO (gene 706) (P30536 whole entry, looked up): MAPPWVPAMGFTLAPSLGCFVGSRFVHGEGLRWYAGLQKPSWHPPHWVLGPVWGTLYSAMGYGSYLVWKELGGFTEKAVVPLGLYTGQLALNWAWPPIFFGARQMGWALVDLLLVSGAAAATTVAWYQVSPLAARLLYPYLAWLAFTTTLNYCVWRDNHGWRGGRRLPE
In short: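 Human colonic cell membranes were incubated with test chemical for 1 hour; radioligand binding was measured by filter-based scintillation counting. Primary screen ran in duplicate at 25 uM, with actives followed in concentration series; loss of signal versus DMSO baseline.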

[2] = biological target: rat Peripheral-type Benzodiazepine Receptor (PBR), Tspo (gene 24230) (UniProt P16257); test: NVS_MP_rPBR: NovaScreen (NVS) Membrane Protein Assay for rat Peripheral-type Benzodiazepine Receptor (PBR) (AID 2283335)
Sequence of rat Peripheral-type Benzodiazepine Receptor (PBR), Tspo (gene 24230) (P16257 whole entry, looked up): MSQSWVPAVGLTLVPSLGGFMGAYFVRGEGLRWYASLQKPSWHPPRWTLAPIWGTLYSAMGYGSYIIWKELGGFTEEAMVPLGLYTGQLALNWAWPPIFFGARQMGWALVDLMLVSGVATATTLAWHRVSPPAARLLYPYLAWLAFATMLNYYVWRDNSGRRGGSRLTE
In short: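 Rat kidney membranes; radioligand binding with displacement, filter-based scintillation counting, 1 h incubation. Primary screen in duplicate at 25 uM, actives followed in concentration series; loss of binding vs DMSO.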

[3] = tested on: NCBI gene 100848466; test: NVS_NR_bPR: NovaScreen (NVS) Nuclear Receptor Binding Assay for bovine Progextron Receptor (PR) (AID 2283343);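 on AC50: actives lower bound radioligand signal below DMSO meaning displacement of the label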
In short: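 Bovine uterine membrane preparation, cell-free; radioligand competitive displacement measured by scintillation counting 18 hours after dosing. Loss of signal versus DMSO baseline indicates binding; primary HTS single concentration 25 uM in duplicate, actives followed in concentration series.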

[4] = biological target: Estrogen receptor (Homo sapiens) (UniProt P03372); test: OT_ER_ERaERa_1440: Odyssey Thera (OT) 24-hour HEK293T Protein-Complementation Assay for Estrogen Receptor-alpha/-alpha Homodimer (AID 2283349);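 further: hits raise fluorescence above DMSO for agonists and antagonists alike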
Sequence of Estrogen receptor (Homo sapiens) (P03372 whole entry, looked up, the tested form may be a part): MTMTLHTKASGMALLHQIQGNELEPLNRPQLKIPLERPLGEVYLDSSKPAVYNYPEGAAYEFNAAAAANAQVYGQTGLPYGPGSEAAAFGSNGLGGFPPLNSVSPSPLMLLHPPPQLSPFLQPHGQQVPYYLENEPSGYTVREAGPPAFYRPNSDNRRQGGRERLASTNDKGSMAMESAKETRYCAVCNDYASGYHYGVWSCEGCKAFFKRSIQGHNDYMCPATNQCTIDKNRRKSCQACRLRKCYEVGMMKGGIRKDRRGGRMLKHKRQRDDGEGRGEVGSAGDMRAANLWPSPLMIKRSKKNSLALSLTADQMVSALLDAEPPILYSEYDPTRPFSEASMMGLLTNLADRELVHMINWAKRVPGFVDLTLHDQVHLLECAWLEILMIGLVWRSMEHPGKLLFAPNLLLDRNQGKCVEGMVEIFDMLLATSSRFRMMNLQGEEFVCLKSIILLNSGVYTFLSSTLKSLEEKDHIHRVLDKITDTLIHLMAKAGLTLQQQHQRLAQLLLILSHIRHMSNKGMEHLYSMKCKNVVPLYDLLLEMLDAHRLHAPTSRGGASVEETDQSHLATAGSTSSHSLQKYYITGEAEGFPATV
In short: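 Readout is the rise in mean fluorescence from reporter fragment complementation when ERα LBD (aa 310-547) units dimerize in HEK293T cells. Measured 24 h after dosing and analysed as increase over DMSO control.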

[5] = biological target: Estrogen receptor (Homo sapiens) (UniProt P03372); test: OT_ER_ERaERa_0480: Odyssey Thera (OT) 8-hour HEK293T Protein-Complementation Assay for Estrogen Receptor-alpha/-alpha Homodimer (AID 2283351);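 further: rise in fluorescence from reassembled reporter fragments on ERα LBD homodimer in nucleus or whole cell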
In short: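 HEK293T, stable ERα LBD (aa 310-547) PCA homodimer; 8 h compound exposure; fluorescence intensity, laser scanning cytometer; positive fitting direction, DMSO baseline.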

[6] = biological target: Estrogen receptor (Homo sapiens) + Estrogen receptor beta (Homo sapiens) (UniProt P03372+Q92731); test: OT_ER_ERaERb_0480: Odyssey Thera (OT) 8-hour HEK293T Protein-Complementation Assay for Estrogen Receptor-alpha/-beta Heterodimer (AID 2283352)
Sequence of Estrogen receptor (Homo sapiens) + Estrogen receptor beta (Homo sapiens) (P03372 whole entry, looked up): as the sequence (P03372 whole entry, looked up, the tested form may be a part) above
Sequence of Estrogen receptor (Homo sapiens) + Estrogen receptor beta (Homo sapiens) (Q92731 whole entry, looked up): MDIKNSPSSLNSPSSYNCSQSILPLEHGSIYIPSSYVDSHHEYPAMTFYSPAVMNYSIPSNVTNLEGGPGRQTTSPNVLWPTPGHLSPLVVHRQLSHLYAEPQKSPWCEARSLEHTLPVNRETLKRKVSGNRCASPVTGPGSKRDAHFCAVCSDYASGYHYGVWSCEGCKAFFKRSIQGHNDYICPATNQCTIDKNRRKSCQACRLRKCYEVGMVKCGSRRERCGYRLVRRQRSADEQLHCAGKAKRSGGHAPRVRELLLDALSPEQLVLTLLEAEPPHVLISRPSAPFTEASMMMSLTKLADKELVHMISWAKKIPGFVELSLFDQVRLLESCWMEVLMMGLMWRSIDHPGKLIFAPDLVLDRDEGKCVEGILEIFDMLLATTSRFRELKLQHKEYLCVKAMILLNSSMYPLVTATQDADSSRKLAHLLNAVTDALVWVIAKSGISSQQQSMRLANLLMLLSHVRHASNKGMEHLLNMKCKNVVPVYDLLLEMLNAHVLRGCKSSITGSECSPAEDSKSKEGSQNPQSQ
In short: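 Compound added to HEK293T cells carrying split-reporter-tagged ER-alpha and ER-beta LBDs, incubated 8 hours, then imaged by laser scanning cytometer. Signal rise in nucleus, or nucleus and cytoplasm, over vehicle was fitted in the positive direction.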

[7] = biological target: Voltage-gated inwardly rectifying potassium channel KCNH2 (Homo sapiens) (UniProt Q12809); test: NVS_IC_hKhERGCh: NovaScreen (NVS) Ion Channel Assay for human Potassium Channel ERG (KhERGCh) (AID 2283333)
Sequence of Voltage-gated inwardly rectifying potassium channel KCNH2 (Homo sapiens) (Q12809 whole entry, looked up): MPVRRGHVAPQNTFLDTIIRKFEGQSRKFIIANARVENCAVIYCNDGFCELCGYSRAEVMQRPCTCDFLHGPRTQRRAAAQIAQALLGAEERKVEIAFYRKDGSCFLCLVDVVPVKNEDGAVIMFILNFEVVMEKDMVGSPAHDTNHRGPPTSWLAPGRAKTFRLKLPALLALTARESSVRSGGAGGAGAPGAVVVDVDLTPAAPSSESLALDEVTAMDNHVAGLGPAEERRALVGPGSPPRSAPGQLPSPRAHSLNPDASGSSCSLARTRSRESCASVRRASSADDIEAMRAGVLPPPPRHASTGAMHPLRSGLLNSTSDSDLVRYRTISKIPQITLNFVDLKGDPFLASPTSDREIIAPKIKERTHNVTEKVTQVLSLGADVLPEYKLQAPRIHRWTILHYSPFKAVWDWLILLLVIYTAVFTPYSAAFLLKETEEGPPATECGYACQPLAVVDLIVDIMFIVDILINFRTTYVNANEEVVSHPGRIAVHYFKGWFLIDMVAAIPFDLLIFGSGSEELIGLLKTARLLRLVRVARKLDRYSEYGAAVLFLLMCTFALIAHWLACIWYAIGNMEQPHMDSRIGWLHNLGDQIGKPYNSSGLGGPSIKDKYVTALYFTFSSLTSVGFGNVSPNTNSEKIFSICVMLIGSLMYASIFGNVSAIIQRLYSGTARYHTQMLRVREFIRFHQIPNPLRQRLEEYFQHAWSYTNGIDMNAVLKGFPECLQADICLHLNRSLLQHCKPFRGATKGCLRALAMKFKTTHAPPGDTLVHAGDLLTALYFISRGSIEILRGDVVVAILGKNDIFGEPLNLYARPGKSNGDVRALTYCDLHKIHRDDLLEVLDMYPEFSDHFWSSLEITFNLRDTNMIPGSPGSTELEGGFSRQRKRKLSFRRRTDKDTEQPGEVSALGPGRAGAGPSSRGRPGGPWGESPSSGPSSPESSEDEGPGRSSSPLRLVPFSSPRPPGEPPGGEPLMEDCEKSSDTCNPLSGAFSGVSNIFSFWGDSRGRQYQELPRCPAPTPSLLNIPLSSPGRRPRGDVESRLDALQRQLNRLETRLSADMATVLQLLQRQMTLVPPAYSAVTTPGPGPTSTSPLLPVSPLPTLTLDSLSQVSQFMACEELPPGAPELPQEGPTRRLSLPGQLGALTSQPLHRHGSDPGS
In short: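 Cell-free radioligand competition binding on hERG protein extracted from CHO cells, read by filter-based scintillation counting 0.75 h after dosing. Primary screen at 25 uM in duplicate, actives followed in concentration series. Signal loss fitted versus DMSO.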

[8] = NVS_IC_rCaBTZCHL: NovaScreen (NVS) Ion Channel Assay for Calcium Channel, Type L, Benzothiazepine Site (CaBTZCHL) (AID 2283337)
In short: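 Scintillation counting of filter-bound radioligand gave the read-out, with reduced binding versus DMSO scored as activity. Membranes came from rat cortex and were read 1.5 h after compound addition. Chemicals were screened first in duplicate at 25 uM.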

[9] = biological target: Estrogen receptor (Homo sapiens) (UniProt P03372); test: NVS_NR_hER: NovaScreen (NVS) Nuclear Receptor Binding Assay for human Estrogen Receptor (ER) (AID 2283348)
In short: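 Cell-free radioligand binding with protein extracted from MCF7 cells; scintillation counting 18 hours after dosing. Loss of signal versus DMSO baseline read as displacement; primary single-concentration screen at 25 uM in duplicate, actives retested in concentration series.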

[10] = biological target: rat Glutamate, MK-801 Agonist Site (GluNMDA_MK801), Grin1 (gene 24408) (UniProt P35439); test: NVS_LGIC_rGluNMDA_MK801_Agonist: NovaScreen (NVS) Ligand-Gated Ion Channel Assay for rat Glutamate, MK-801 Agonist Site (GluNMDA_MK801) (AID 2283340)
In short: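 Radioligand binding at MK-801 site in rat forebrain membranes, 1.5 h incubation, filter-based scintillation counting. Initially 25 uM in duplicate; actives then run in concentration-response up to 50 uM, fitted for gain of signal versus DMSO.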

[11] = biological target: rat Glycine Receptor, Strychnine-sensitive (GlyRStrySens), Glra1 (gene 25674) (UniProt P07727); test: NVS_LGIC_rGlyRStrySens: NovaScreen (NVS) Ligand-Gated Ion Channel Assay for rat Glycine Receptor, Strychnine-sensitive (GlyRStrySens) (AID 2283341)
In short: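 Radioligand displacement on rat spinal cord membranes, 1 hr, filter scintillation read-out. Single-concentration duplicate screen at 25 uM; chemicals meeting threshold (e.g., 30% inhibition) rerun in concentration-response up to 50 uM. Loss of binding fitted versus DMSO.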

[12] = biological target: chimpanzee Androgen Receptor (AR), AR (gene 747460) (UniProt O97775); test: NVS_NR_cAR: NovaScreen (NVS) Nuclear Receptor Binding Assay for chimpanzee Androgen Receptor (AR) (AID 2283346);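 further: radioligand displacement from AR measured by scintillation counting in a cell-free assay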
Sequence of chimpanzee Androgen Receptor (AR), AR (gene 747460) (O97775 whole entry, looked up): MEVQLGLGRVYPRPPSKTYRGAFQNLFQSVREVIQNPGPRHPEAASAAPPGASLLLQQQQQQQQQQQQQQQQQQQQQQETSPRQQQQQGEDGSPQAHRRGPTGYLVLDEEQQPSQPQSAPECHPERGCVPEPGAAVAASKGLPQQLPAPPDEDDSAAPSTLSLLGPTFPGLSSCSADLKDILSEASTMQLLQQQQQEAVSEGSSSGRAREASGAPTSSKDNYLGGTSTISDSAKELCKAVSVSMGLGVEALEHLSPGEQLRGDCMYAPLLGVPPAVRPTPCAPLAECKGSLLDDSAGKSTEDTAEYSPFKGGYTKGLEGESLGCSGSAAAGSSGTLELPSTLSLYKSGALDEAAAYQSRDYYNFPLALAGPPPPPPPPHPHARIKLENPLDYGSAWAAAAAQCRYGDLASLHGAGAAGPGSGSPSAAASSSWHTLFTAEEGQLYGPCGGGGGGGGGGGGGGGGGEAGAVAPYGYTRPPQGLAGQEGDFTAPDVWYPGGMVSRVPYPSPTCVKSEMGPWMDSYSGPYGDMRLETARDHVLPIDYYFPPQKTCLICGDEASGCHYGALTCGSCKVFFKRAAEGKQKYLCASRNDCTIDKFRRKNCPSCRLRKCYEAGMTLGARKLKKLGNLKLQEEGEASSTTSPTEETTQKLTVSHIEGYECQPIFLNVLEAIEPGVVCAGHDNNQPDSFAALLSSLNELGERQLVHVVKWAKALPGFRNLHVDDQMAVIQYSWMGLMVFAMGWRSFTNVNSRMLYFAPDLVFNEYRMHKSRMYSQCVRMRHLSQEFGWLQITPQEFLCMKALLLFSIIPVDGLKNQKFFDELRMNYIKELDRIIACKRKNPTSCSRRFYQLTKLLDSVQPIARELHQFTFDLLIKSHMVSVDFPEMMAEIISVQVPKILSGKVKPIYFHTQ
In short: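 Cell-free radioligand displacement using receptor protein extracted from Sf9/Sf21 cells; bound radioligand measured by scintillation counting 72 hours after chemical dosing. Loss of signal versus DMSO baseline indicates binding; primary screen single-concentration in duplicate at 25 uM, actives followed in concentration series.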

[13] = biological target: Small conductance calcium-activated potassium channel protein 1 (Rattus norvegicus) (UniProt P70606); test: NVS_IC_rKCaCh: NovaScreen (NVS) Ion Channel Assay for rat Potassium Channel, Ca2+ Act., VI (KCaCh) (AID 2283336)
Sequence of Small conductance calcium-activated potassium channel protein 1 (Rattus norvegicus) (P70606 whole entry, looked up): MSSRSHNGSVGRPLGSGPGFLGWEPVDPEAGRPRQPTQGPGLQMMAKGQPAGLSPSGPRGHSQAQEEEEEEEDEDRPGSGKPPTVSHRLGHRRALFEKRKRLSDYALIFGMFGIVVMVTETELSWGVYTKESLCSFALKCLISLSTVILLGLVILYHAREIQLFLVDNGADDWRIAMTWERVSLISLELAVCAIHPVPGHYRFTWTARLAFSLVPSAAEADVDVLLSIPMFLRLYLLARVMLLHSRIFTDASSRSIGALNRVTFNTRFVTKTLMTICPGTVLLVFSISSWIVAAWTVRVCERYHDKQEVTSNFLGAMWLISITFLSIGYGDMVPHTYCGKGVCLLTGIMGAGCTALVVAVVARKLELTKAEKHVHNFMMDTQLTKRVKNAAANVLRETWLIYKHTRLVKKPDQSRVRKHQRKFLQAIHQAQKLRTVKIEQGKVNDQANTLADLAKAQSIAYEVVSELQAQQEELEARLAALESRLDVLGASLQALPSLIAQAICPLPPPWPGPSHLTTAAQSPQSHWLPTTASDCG
In short: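 Radioligand binding to rat forebrain membranes, cell-free, read 1 hour after dosing by filter-based scintillation counting. Compounds first run in duplicate at 25 uM, actives then in concentration series; loss of signal vs DMSO indicates displacement.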

[14] = biological target: human Constitutive Androstane Receptor (CAR), NR1I3 (gene 9970) (UniProt Q14994); test: NVS_NR_hCAR_Agonist: NovaScreen (NVS) Nuclear Receptor Binding Assay for human Constitutive Androstane Receptor Agonism (CAR) (AID 2283328)
Sequence of human Constitutive Androstane Receptor (CAR), NR1I3 (gene 9970) (Q14994 whole entry, looked up): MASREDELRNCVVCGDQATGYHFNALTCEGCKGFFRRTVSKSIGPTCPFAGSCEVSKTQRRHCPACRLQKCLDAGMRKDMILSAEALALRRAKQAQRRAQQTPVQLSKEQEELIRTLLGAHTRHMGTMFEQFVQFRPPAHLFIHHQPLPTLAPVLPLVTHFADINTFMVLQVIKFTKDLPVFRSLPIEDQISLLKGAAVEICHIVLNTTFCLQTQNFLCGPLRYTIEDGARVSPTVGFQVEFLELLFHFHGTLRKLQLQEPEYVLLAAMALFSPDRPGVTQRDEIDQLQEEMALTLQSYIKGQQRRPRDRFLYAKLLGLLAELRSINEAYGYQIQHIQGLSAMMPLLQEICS
In short: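 Cell-free TR-FRET binding readout with extracted human CAR protein, read 1 h after dosing. Gain of signal fitted against DMSO baseline. Single-concentration duplicates at 25 uM, then concentration-response up to 50 uM for actives.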

[15] = biological target: rat Thyrotropin Releasing Hormone Receptor (TRH), Trhr (gene 25570) (UniProt Q01717); test: NVS_GPCR_rTRH: NovaScreen (NVS) G Protein-Coupled Receptor Assay for rat Thyrotropin Releasing Hormone Receptor (TRH) (AID 2283329);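 further: hit means lower bound tracer signal versus DMSO baseline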
In short: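 Cell-free radioligand binding on rat forebrain membranes; bound tracer measured by filter-based scintillation counting 4 hours after dosing. Loss of signal versus DMSO baseline indicates displacement; primary screen at 25 uM in duplicate, actives then run in concentration series.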

Which results are given for `Cc1ccc2oc(CN(Cc3ccccc3)C(=O)Nc3c(F)cc(F)cc3F)c(-c3ccc(Cl)cc3)c2c1`?
AC50 [1]: 2.6 µM (active); AC50 [2]: 4.2 µM (active); outcome [3]: inactive; outcome [4]: inactive; outcome [5]: inactive; outcome [6]: inactive

Which AC50 [7] does the source give for `CCCCCCCCCCCC[N+](C)(C)C` here?
Its AC50 is 10.2 µM (active).

And the AC50 [8]?
The AC50 was 12.2 µM (active).

Which AC50 [1] does the source give for `CC(C)(O)c1ccc(CNC(=O)c2cccnc2Oc2ccc3nonc3c2)cc1` here?
Its AC50 is 2.34 µM (active).

And the AC50 [2]?
The AC50 was 7.64 µM (active).

And the outcome [9]?
The outcome was “inactive”.

What about the outcome [4] of the same compound?
The outcome was “inactive”.

And the outcome [5]?
The outcome was “inactive”.

Which AC50 [1] does the source give for `NCc1cccc(C2CCN(C(=O)c3ccc(C#Cc4ccccc4F)o3)CC2)c1` here?
The AC50 was 2.7 µM (active).

What about the AC50 [7] of the same compound?
The AC50 was 6.03 µM (active).

And the outcome [2]?
Its outcome is “inactive”.

What about the AC50 [8] of the same compound?
The AC50 was 2.9 µM (active).

And the AC50 [10]?
The AC50 was 39.9 µM (active).

And the outcome [11]?
Its outcome is “inactive”.

What about the AC50 [12] of the same compound?
Its AC50 is 32.6 µM (active).

And the outcome [9]?
The outcome was “inactive”.

And the outcome [4]?
Its outcome is “inactive”.

And the outcome [5]?
The outcome was “inactive”.

For `OC12N=C(c3ccccc3)SC1Cc1cc(Cl)ccc12` (configuration not stated), which outcome [1] is on record?
Its outcome is “inactive”.

And the AC50 [2]?
The AC50 was 6.16 µM (active).

What about the outcome [13] of the same compound?
Its outcome is “inactive”.

What about the outcome [12] of the same compound?
Its outcome is “inactive”.

And the outcome [4]?
The outcome was “inactive”.

And the outcome [5]?
Its outcome is “inactive”.

What about the outcome [6] of the same compound?
Its outcome is “inactive”.

For `CCCCOC(=O)c1ccc(O)cc1`, which outcome [14] is on record?
Its outcome is “inactive”.

What about the AC50 [1] of the same compound?
Its AC50 is 19.6 µM (active) and 25 µM (active).

What about the AC50 [2] of the same compound?
Its AC50 is 3 µM (active) and 25 µM (active).

And the outcome [3]?
Its outcome is “inactive”.

And the outcome [12]?
The outcome was “inactive”.

What does the source list for `CCN(Cc1cccnc1)C(=O)c1cccc(Cl)c1[C@]1(C)C(=O)N(Cc2ccc(OC)cc2OC)c2ccc(Cl)cc21`?
AC50 [1]: 1.07 µM (active); AC50 [2]: 1.69 µM (active); outcome [13]: inactive; AC50 [8]: 12.6 µM (active); AC50 [3]: 2.77 µM (active); AC50 [12]: 18.3 µM (active); AC50 [9]: 7.99 µM (active); outcome [4]: inactive; outcome [5]: inactive; outcome [6]: inactive

What does the source list for `O=C1CCC(C2CCCCC2)CC1`?
outcome [15]: inactive; outcome [12]: inactive
